Compounds without any hit were thinned out: in the full panel of roughly 83,000, 20% have a hit.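 Assay: single dose, 48 h. Readout: percent growth (0 = no net growth; negative = cell death). Active: <10.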 The source made the active and inactive calls.

The experiment concerns HCT-15 colon. Nature of the experiment: NCI-60 one-dose screen, 48 h (100 = growth as untreated, 0 = no growth, -100 = all killed). The conditions noted are these: 10 µM unless noted. How it is done: Growth inhibition of the HCT-15 human tumor cell line is measured as a screen for anti-cancer activity. Cells are grown in 96 well plates and exposed to the test compound for 48 hours. Compounds are tested at a single concentration, which is 10^-5 M for most compounds. The reported endpoint is percent growth (GI% or GIPRCNT), where numbers from 0 - 100% represent growth inhibition, and numbers from -100% - 0 represent cell death. For example, a value of 40 represents 60% growth inhibition. A value of 0 means no net growth occurred over the course of the experiment. A value of -40 indicates 40% of cells at the beginning of the experiment died by the end of the experiment. A value of -100 means all cells are dead at the end of the experiment.
NCI-60 Human Tumor Cell Lines Screen was performed using the standard one-dose NCI protocol, which is described in more detail at https://dtp.cancer.gov/discovery_development/nci-60/default.htm.
Compounds with GIPRCNT values below 10 were considered active. Activity score was based on GIPRCNT using the following formula: […]
Score is 0 for GIPRCNT values of 100 or above, 50 for GIPRCNT values of 0, and 100 for GIPRCNT values of -100.
On to `COc1ccc(NC(=O)c2sc3nc(C)c(C(=O)/C=C/c4ccccc4)cc3c2N)cc1`, for which the growth is 0.101% (active).
With `COc1ccc2c(c1OC)CO[C@@H]2[C@H]1c2c(cc3c(c2OC)OCO3)CCN1S(=O)(=O)c1cn(C)cn1`, the growth is 13.5% (inactive).
For `N#CSc1c[nH]c2cccc(/C=C/C(=O)/C=C(/C=C/c3cccc4[nH]cc(SC#N)c34)OB(F)F)c12`, the growth is -73.6% (active).
Take `CSc1nc(N)c(NS(=O)(=O)c2ccc(C(C)=O)cc2)c(=O)[nH]1`: the growth was 98.4% (inactive).
Consider `CCOC(=O)c1nn(-c2ccc(S(N)(=O)=O)cc2)c2nc(C)cc(=O)n12`, for which the growth was 108% (inactive).
As to `COc1cc2c(cc1OCCCN1CCN(CCCOc3cc4c(cc3OC)C(=O)N3CCC[C@H]3C=N4)CC1)C=CC(C)(C)O2`, the growth is -98% (active).
For the compound `CCCCNC(=O)Oc1ccc(/C(=C(/C)Cc2ccc(OC)cc2)c2ccc(OCCN(CC)CC)cc2)cc1`, the growth is 41% (inactive).
`COc1ccc(C2=C(Br)C(=O)c3nc(C)ccc3C2=O)cc1`: the growth was 93.1% (inactive).
On to `CS(=O)(=O)c1ccc(-c2cnn3ccc(-c4cccc(S(=O)(=O)C5CC5)c4)nc23)cc1`, for which the growth is 57% (inactive).
For the compound `CC/C=C\C[C@H](O)C/C=C1/C(=O)C=C[C@@H]1C/C=C\CCCC(=O)N(C)C`, the growth is -21.8% (active).
Turning to `COc1ccc(-c2cc(-c3cccnc3)nc3sc4c(=O)[nH]c(-c5ccc(Cl)cc5)nc4c23)cc1OC`, the growth is 97% (inactive).
As for `CC1(C)CC(=O)C2=C(C1)N(c1ccc(OC(F)(F)F)cc1)C(N)=C(C#N)C2c1ccc(Br)cc1F` (stereo not given), the growth is 71.4% (inactive).
As to `Cc1ccc2c(n1)C(=O)C(Br)=C(C1CCCC1)C2=O`, the growth is 99.5% (inactive).
Under `O=C1Nc2ccccc2/C1=C/c1nc2ccccc2c(=O)[nH]1` stands 72.6% (inactive); under `COc1c(B(O)O)cccc1-c1cc(C)c2c(ccc3[nH]ncc32)n1`, 95.2% (inactive).
With `O=c1[nH]c(Cc2nc3ccccc3s2)nc2cc(Br)ccc12`, the growth is 61.7% (inactive).
Regarding `COc1c(C(=O)Nc2ccc(C)c(Br)c2)ccc2ccccc12`, the growth is 61.2% (inactive).
For the compound `N#Cc1c(-c2ccc(Cl)cc2)nc(NN2C(=O)c3ccccc3C2=O)nc1N1CCOCC1`, the growth is 112% (inactive).
The value for `OB1OCc2cc(/C=C/c3cccc(C(F)(F)F)c3)ccc21` was 17.8% (inactive).
In the case of `Cc1nc2sc(C(=O)Nc3ccc(Br)cc3)c(N)c2cc1C(O)c1ccccc1` (stereo not given), the growth is 34.7% (inactive).
As to `O=C(Nn1c2c(sc1=NC1CC1)C(=O)c1ccccc1C2=O)c1cc2ccc1CCc1ccc(cc1)CC2`, the growth is 2.79% (active).
Regarding `Nc1ncnc2c1N=C(c1ccc(Br)cc1)CC(c1cccc(Nc3ccnc4cc(C(F)(F)F)ccc34)c1)N2` (stereo not given), the growth was 27.2% (inactive).
Consider `Cc1cc(N2CCN(CCNc3ccnc4cc(Cl)ccc34)CC2)nc(N2CCOCC2)n1`, for which the growth was 27.4% (inactive).
For `CCOC(=O)c1cc2c(n1Cc1cc(OC)c(OC)c(OC)c1)-c1nc(N)sc1CCC2`, the growth is 35.9% (inactive).
As to `O=C(CSC(=S)n1cnnc1)NC(=O)c1ccccc1`, the growth was 107% (inactive).
Under `O=C(Nc1ccccc1)Nc1ncnc2c1ncn2-c1ccc(Cl)cc1` stands 79% (inactive).
Take `Nc1[nH]n2cc(-c3ccccc3)nc2c1N=Nc1ccc(S(N)(=O)=O)cc1`: the growth is 22.8% (inactive).
The value for `NS(=O)(=O)c1ccc(N=Nc2c(O)n(Cc3ccccc3)c3ccc(Cl)cc23)cc1` was 88.8% (inactive); that for `COC(=O)[C@]12CCC(C)(C)C[C@H]1[C@H]1/C(=N/OCCc3nn[nH]n3)C[C@@H]3[C@@]4(C)CC[C@H](OC(C)=O)C(C)(C)[C@@H]4CC[C@@]3(C)[C@]1(C)CC2` was 33.3% (inactive).
On to `CCOC(=O)c1c(NC(=O)c2cccc(C(F)(F)F)c2)sc2c(CN(C)C)c(O)ccc12`, for which the growth is 10.6% (inactive).
Turning to `C#CCNC(=O)[C@H](CC)[C@H]1CC[C@H](C)[C@H]([C@@H](C)[C@H](O)[C@H](C)C(=O)[C@H](CC)C2O[C@]3(C=CC(=O)[C@]4(CC[C@@](C)([C@H]5CC[C@](O)(CC)[C@H](C)O5)O4)O3)[C@H](C)C[C@@H]2C)O1` (stereo not given in full), the growth was 28.8% (inactive).
Under `O=C(Nc1nc2ccc(C(=O)N3CCN(/C=C/c4ccccc4)CC3)cc2s1)c1ccc(NCCc2ccccc2)c([N+](=O)[O-])c1` stands 22.4% (inactive); under `O=c1scc(-c2ccc(C(F)(F)F)cc2)s1`, 93.4% (inactive).
Turning to `O=C1C(Cl)=C(Nc2ccc(S(=O)(=O)N3CCOCC3)cc2)C(=O)c2ccccc21`, the growth was 36.2% (inactive).
Under `C#CCOc1ccc2ncnc(Nc3ccc(NC(=O)C=C)cc3)c2c1` stands -14.8% (active); under `CCc1ncnc2c1ccn2C(C)c1ccc(OC)c(F)c1` (stereo not given), 39.2% (inactive); under `O=C(NCc1ccc(Cl)cc1Cl)C1CCC(=O)N1c1cccs1` (stereo not given), 96.5% (inactive).
`CC(=O)O[C@@H]1C[C@]2(C(C)C)O[C@@]1(C)[C@@H]1CCC(C)=C1[C@@H]2OC(=O)/C=C/c1ccccc1`: the growth is 87.2% (inactive).
`CN1C(=O)/C(=C\c2nc([P+](c3ccccc3)(c3ccccc3)c3ccccc3)c(N3CCOCC3)o2)SC1=S`: the growth is 91.3% (inactive).
Regarding `CCC(=C(c1ccc(OCCN2CCCCC2)cc1)c1ccc(OCCN2CCCCC2)cc1)c1ccc(Cl)cc1`, the growth was -84.9% (active).

Values taken from PubChem BioAssay (NCI).
